Reference: PubChem BioAssay (Tox21)
Activity calls are given as the source filed them. Entries that show only a call come without a potency. Unless noted, calls follow the shape of the dose curve; as a rule, active = well fitted curve in the direction sought with a large enough effect in the repeat runs; inconclusive = weak or mixed curves; inactive = no such curve, though single readings can be large; an effect the other way counts as inactive or inconclusive.

Tests used:
[1] = qHTS assay to identify small molecule antagonists of the thyroid receptor (TR) signaling pathway - cell viability counter screen (AID 743064); also: nearly all actives have a fitted effect of over 50% in size; also: potency is read from the fitted curve at half-maximal effect
Procedure, shortened: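 Same-well viability check: GH3.TRE-Luc cells stimulated with 1 nM T3 alongside test compound for 23.5 h, followed by CellTiter-Fluor fluorescence.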

[2] = qHTS assay to identify small molecule antagonists of the thyroid receptor (TR) signaling pathway (AID 743065); also: nearly all actives have a fitted effect of over 55% in size; also: potency is read from the fitted curve at half-maximal effect
Procedure, shortened: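 Antagonism measured as loss of luciferase signal in GH3 cells stably carrying a TRE-luciferase reporter, co-treated with compound and T3 (1 nM final) for 23.5 h at 37 C. Viability was read in the same well by CellTiter-Fluor.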

[3] = system: thyroid hormone receptor (rat, GH3 cells); experiment: qHTS assay to identify small molecule agonists of the thyroid receptor (TR) signaling pathway (AID 743066; calls by dose curve)
[4] = qHTS assay to identify small molecule antagonists of the estrogen receptor alpha (ER-alpha) signaling pathway - cell viability counter screen (AID 743074; calls by dose curve;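 also: HEK293 cells carrying ER-alpha-UAS-bla reporter stimulated with 17beta-estradiol; nearly all actives have a fitted effect of over 45% in size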)
[5] = target: Estrogen receptor (Homo sapiens) (UniProt P03372); experiment: qHTS assay to identify small molecule agonists of the estrogen receptor alpha (ER-alpha) signaling pathway (AID 743075; calls by dose curve;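 also: HEK293 GripTite cells with ER-alpha and UAS-driven beta-lactamase reporter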)
[6] = target: Estrogen receptor (Homo sapiens) (UniProt P03372); experiment: qHTS assay to identify small molecule agonists of the estrogen receptor alpha (ER-alpha) signaling pathway using the BG1 cell line (AID 743079); details: BG1Luc4E2 cells, ERE-luciferase agonist, 22 h; activation: at 70.3 µM (top of the series); also: nearly all actives have a fitted effect of over 20% in size; also: potency is read from the fitted curve at half-maximal effect
[7] = qHTS assay to identify small molecule antagonists of the estrogen receptor alpha (ER-alpha) signaling pathway using the BG1 cell line (AID 743080; calls by dose curve;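 also: BG1 cells stimulated with 17beta-estradiol alongside compound; nearly all actives have a fitted effect of over 25% in size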)
Procedure, shortened: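 BG1Luc4E2, endogenous ER-alpha, 4xERE-luc; 5 d charcoal-stripped FBS, phenol red free; 24 h plating; cpd + 17beta-estradiol 21.5 h, 37 C/5% CO2; CellTiter-Fluor viability 30 min, then ONE-Glo luciferase 30 min RT.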

[8] = qHTS assay to identify small molecule antagonists of the estrogen receptor alpha (ER-alpha) signaling pathway using the BG1 cell line - cell viability counter screen (AID 743081);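 also: compound given together with 17beta-estradiol as the ER stimulus; nearly all actives have a fitted effect of over 45% in size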; also: potency is read from the fitted curve at half-maximal effect
[9] = target: Aromatase (Homo sapiens) (UniProt P11511); experiment: qHTS assay to identify aromatase inhibitors (AID 743083); also: nearly all actives have a fitted effect of over 55% in size
[10] = qHTS assay to identify aromatase inhibitors - cell viability counter screen (AID 743084);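 also: cells stimulated with testosterone during compound exposure; nearly all actives have a fitted effect of over 55% in size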; also: potency is read from the fitted curve at half-maximal effect
[11] = target: Aryl hydrocarbon receptor (Homo sapiens) (UniProt P35869); experiment: qHTS assay to identify small molecule that activate the aryl hydrocarbon receptor (AhR) signaling pathway (AID 743085); also: nearly all actives have a fitted effect of over 15% in size; also: potency is read from the fitted curve at half-maximal effect;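 as to activation: HG2L7.5c1 human HepG2 liver cells with stably integrated DRE-driven firefly reporter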
Procedure, shortened: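 Reporter assay in engineered HepG2 line HG2L7.5c1, whose plasmid carries twenty dioxin responsive elements upstream of firefly luciferase. Treatment lasted 24 h at 37C; ONE-Glo luminescence gauged induction.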

[12] = qHTS assay to identify small molecule that activate the aryl hydrocarbon receptor (AhR) signaling pathway - cell viability counter screen (AID 743086); also: nearly all actives have a fitted effect of over 45% in size; also: potency is read from the fitted curve at half-maximal effect
Procedure, shortened: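 Cytotoxicity counter screen: CellTiter-Fluor signal (30 min, 37 C) in 4000 HepG2 cells/well carrying the DRE-luciferase reporter, following 24 h compound exposure at 37 C.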

[13] = target: Peroxisome proliferator-activated receptor gamma (Homo sapiens) (UniProt P37231); experiment: qHTS assay to identify small molecule agonists of the peroxisome proliferator-activated receptor gamma (PPARg) signaling pathway (AID 743094; active = well fitted activation curve with a large enough effect in the signal ratio in the repeat runs, not every such curve was filed as active; inconclusive = weak or mixed curves, or effect the other way; inactive = no such curve, though single readings can be large or run the other way; the % refers to the signal ratio)
Procedure, shortened: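 Cell-based bla reporter, HEK293H background, PPARg-driven UAS. Pre-incubation 5 h, 37C, 5% CO2. Compound 17 h, 37C. Substrate 1 h RT; fluorescence.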

[14] = qHTS assay to identify small molecule antagonists of the peroxisome proliferator-activated receptor gamma (PPARg) signaling pathway - cell viability counter screen (AID 743194); also: nearly all actives have a fitted effect of over 55% in size
Procedure, shortened: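 Viability was measured as CellTiter-Glo luminescence in GeneBLAzer PPARg UAS-bla HEK293H cells. These cells had been exposed 17 h at 37 C to compounds together with rosiglitazone at 50 nM final, with the beta-lactamase readout taken in the same wells.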

[15] = qHTS assay for small molecule agonists of the antioxidant response element (ARE) signaling pathway - cell viability counter screen (AID 743203; calls by dose curve; also: nearly all actives have a fitted effect of over 55% in size)
Procedure, shortened: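 Measured in the same wells as the beta-lactamase ARE reporter, this read-out is CellTiter-Glo luminescence from HepG2 ARE-bla cells given compounds for 16 hrs.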

[16] = qHTS assay for small molecule activators of the heat shock response signaling pathway - cell viability counter screen (AID 743209); also: nearly all actives have a fitted effect of over 50% in size
Procedure, shortened: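 Same-well multiplex: after 2.5 h room-temperature incubation with LiveBLAzer B/G substrate and fluorescence reading, CellTiter-Glo reagent was added to HSE-bla HeLa cells that had received compound for 5 h at 37 C; luminescence read after 30 min.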

[17] = qHTS assay for small molecule activators of the heat shock response signaling pathway (AID 743210; active = well fitted activation curve with a large enough effect in the signal ratio in the repeat runs, with a control signal flat, not every such curve was filed as active; inconclusive = weak or mixed curves; the % refers to the signal ratio)
Procedure, shortened: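 Compound exposure lasted 5 h at 37 C in HeLa cells carrying a heat-shock-element-driven beta-lactamase reporter. Read-out: fluorescence intensity after 2.5 h room-temperature loading with LiveBLAzer B/G FRET substrate.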

[18] = target: Estrogen receptor (Homo sapiens) (UniProt P03372); experiment: qHTS assay to identify small molecule antagonists of the estrogen receptor alpha (ER-alpha) signaling pathway (AID 743069; active = well fitted curve in the direction sought with a large enough effect in the signal ratio in the repeat runs, not every such curve was filed as active; inconclusive = weak or mixed curves, or effect the other way; inactive = no such curve, though single readings can be large or run the other way; the % refers to the signal ratio; also: potency is read from the fitted curve at half-maximal effect)
Procedure, shortened: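 Antagonist mode: compounds in DMSO were co-added with 17beta-estradiol to ER-alpha-bla HEK293 cells (2% charcoal-stripped serum) and left 18 h at 37C. Reporter inhibition was measured as FRET fluorescence after 2 h LiveBLAzer substrate at room temperature.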

[19] = target: Peroxisome proliferator-activated receptor gamma (Homo sapiens) (UniProt P37231); experiment: qHTS assay to identify small molecule antagonists of the peroxisome proliferator-activated receptor gamma (PPARg) signaling pathway (AID 743191; calls by dose curve; also: nearly all actives have a fitted effect of over 30% in size; also: potency is read from the fitted curve at half-maximal effect)
Procedure, shortened: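 Beta-lactamase reporter under UAS control in HEK293H PPARg-bla cells; compound treatment 17 h at 37C. Read-out: fluorescence intensity after 1 h room-temperature incubation with LiveBLAzer B/G FRET substrate.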

[20] = qHTS assay for small molecule agonists of the antioxidant response element (ARE) signaling pathway (AID 743202; active = well fitted activation curve with a large enough effect in the signal ratio in the repeat runs, not every such curve was filed as active; inconclusive = weak or mixed curves, or effect the other way; inactive = no such curve, though single readings can be large or run the other way; the % refers to the signal ratio)
Procedure, shortened: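 After 16 hours of compound treatment at 37 C, HepG2 cells with a stably integrated ARE-driven beta-lactamase reporter were loaded 2 hours at room temperature with LiveBLAzer B/G FRET substrate and fluorescence intensity measured.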

Chain of Estrogen receptor (Homo sapiens) (P03372 whole entry, looked up): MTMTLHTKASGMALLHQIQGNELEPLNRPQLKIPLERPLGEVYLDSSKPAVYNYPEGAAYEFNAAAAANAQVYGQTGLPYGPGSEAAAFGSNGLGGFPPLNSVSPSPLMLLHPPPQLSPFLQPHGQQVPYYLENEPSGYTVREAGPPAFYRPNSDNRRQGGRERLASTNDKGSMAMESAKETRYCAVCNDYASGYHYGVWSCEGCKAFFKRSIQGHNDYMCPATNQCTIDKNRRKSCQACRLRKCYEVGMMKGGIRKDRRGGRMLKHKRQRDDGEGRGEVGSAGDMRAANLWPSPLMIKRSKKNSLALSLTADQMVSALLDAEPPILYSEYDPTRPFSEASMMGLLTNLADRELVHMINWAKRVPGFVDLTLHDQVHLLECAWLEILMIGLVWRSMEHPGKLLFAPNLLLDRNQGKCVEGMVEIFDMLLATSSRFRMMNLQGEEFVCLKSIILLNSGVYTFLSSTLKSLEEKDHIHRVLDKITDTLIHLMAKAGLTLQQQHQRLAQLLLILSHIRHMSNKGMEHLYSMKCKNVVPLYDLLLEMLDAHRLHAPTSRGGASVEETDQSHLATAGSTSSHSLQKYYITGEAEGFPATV
Chain of Aryl hydrocarbon receptor (Homo sapiens) (P35869 whole entry, looked up): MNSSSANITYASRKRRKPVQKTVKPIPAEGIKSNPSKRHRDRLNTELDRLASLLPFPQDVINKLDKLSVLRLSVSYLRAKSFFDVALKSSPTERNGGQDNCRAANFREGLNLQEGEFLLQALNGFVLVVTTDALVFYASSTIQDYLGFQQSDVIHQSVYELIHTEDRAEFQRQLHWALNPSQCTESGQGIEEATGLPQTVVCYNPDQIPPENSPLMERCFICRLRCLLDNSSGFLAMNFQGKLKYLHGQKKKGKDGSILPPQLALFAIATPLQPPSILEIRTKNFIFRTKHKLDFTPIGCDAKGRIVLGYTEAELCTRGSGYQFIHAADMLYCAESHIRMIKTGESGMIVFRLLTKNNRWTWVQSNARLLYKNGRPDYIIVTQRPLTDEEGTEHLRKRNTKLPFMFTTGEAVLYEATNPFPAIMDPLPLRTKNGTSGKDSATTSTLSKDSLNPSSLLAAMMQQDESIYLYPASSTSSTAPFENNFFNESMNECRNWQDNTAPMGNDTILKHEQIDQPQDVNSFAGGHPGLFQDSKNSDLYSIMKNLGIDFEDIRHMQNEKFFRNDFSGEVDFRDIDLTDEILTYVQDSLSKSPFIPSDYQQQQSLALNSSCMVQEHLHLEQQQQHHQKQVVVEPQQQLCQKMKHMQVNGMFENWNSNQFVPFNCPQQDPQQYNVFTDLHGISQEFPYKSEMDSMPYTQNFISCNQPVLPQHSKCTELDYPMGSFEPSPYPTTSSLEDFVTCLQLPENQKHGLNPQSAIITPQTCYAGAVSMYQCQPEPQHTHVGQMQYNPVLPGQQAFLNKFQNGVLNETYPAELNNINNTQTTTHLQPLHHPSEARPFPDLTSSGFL
Chain of Aromatase (Homo sapiens) (P11511 whole entry, looked up): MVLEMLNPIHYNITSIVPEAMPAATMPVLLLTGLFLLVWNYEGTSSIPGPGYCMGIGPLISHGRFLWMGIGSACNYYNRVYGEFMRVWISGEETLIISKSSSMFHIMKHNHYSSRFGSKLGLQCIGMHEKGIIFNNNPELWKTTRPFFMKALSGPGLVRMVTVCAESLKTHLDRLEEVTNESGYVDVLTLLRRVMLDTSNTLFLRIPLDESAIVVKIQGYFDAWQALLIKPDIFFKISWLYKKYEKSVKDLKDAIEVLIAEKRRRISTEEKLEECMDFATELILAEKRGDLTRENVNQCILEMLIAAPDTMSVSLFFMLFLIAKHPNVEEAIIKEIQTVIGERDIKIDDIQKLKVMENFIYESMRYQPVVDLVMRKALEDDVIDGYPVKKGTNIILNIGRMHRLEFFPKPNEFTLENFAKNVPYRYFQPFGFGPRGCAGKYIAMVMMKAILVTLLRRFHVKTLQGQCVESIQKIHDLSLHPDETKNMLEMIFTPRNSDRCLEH
Chain of Peroxisome proliferator-activated receptor gamma (Homo sapiens) (P37231 whole entry, looked up): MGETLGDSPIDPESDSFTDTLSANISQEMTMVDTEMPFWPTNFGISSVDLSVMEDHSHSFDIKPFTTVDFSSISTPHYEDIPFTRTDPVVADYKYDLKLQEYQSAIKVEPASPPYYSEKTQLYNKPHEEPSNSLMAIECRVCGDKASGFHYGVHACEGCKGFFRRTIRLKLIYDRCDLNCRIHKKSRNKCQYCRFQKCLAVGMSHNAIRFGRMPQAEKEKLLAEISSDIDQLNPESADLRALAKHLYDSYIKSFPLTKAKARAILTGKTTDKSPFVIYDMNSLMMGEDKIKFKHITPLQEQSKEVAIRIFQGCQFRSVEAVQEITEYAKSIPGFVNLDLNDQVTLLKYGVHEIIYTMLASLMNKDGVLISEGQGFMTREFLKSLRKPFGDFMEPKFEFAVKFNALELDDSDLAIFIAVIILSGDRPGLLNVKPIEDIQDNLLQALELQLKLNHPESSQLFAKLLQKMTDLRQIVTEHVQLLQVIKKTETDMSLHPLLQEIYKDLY

Structure (SMILES) | Potency [1] | Potency [2] | outcome [3] | Potency [4] | Potency [5] | Potency [6] | Potency [7] | Potency [8] | Potency [9] | Potency [10] | Potency [11] | Potency [12] | Potency [13] | Potency [14] | Potency [15] | Potency [16] | Potency [17] | Potency [18] | Potency [19] | Potency [20]
C=C(C)C(=O)OCCOCCOC(=O)C(=C)C | inactive | inactive | inactive | inactive | inactive | inactive | inactive | inactive | inactive | inactive | inactive | inactive | inactive | inactive | inactive | inactive | inactive | – | – | –
CC[N+](CC)(CCNC(=O)C(=O)NCC[N+](CC)(CC)Cc1ccccc1Cl)Cc1ccccc1Cl | inactive | inactive | inactive | inactive | inactive | – | inactive | inactive | inactive | inactive | inactive | inactive | inactive | – | – | – | inactive | inactive | inactive | inactive
CCCCCCC(C)(C)C(=O)O | inactive | inactive | inactive | – | inactive | inactive | inactive | inactive | inactive | inactive | inactive | inactive | inactive | – | inactive | inactive | inactive | inactive | inactive | inactive
Nc1ccc(N=Nc2ccccc2)c(N)c1 | 53.3 µM (active) | inactive | inactive | inactive | inactive | 0.336 µM (active) | – | 26.7 µM (active) | inactive | 30 µM (active) | 30 µM (active) | – | inactive | – | inactive | inactive | – | inactive | 42.7 µM (active) | –
CC(=O)Nc1ccc(C)cc1C | inactive | inactive | inactive | inactive | – | – | – | inactive | inactive | inactive | inactive | inactive | inactive | inactive | inactive | inactive | – | – | inactive | inactive
CCCCCCCCN | inactive | inactive | inactive | inactive | – | – | – | inactive | inactive | inactive | inactive | inactive | inactive | inactive | inactive | inactive | – | – | inactive | inactive
COc1cc(N)c(Cl)cc1C(=O)NC1CCN(CCCOc2ccc(F)cc2)CC1OC (stereo unspecified) | 11.4 µM (active) | 11.4 µM (active) | inactive | inactive | inactive | – | inactive | – | inactive | inactive | inactive | inactive | inactive | inactive | inactive | inactive | inactive | inactive | inactive | inactive
CC1=Nc2ccc3ccccc3c2C1(C)C | inactive | inactive | inactive | inactive | inactive | – | inactive | inactive | inactive | inactive | inactive | 54.5 µM (active) | inactive | inactive | inactive | inactive | – | – | inactive | –
C=C1C[C@@]23CC[C@H]4[C@@](C)(CCC[C@@]4(C)C(=O)O[C@@H]4O[C@H](CO)[C@@H](O)[C@H](O)[C@H]4O)[C@@H]2CC[C@]1(O[C@@H]1O[C@H](CO)[C@@H](O)[C@H](O[C@@H]2O[C@H](CO)[C@@H](O)[C@H](O)[C@H]2O)[C@H]1O[C@@H]1O[C@H](CO)[C@@H](O)[C@H](O)[C@H]1O)C3 | inactive | inactive | inactive | inactive | inactive | inactive | inactive | – | inactive | inactive | inactive | inactive | inactive | inactive | inactive | inactive | inactive | inactive | – | inactive
CC1(C)S[C@@H]2[C@H](NC(=O)C(c3ccccc3)S(=O)(=O)O)C(=O)N2[C@H]1C(=O)O (stereo partly specified) | inactive | inactive | inactive | inactive | inactive | inactive | inactive | – | inactive | inactive | inactive | inactive | inactive | inactive | inactive | inactive | inactive | inactive | inactive | –
CCOC(=O)c1ccccc1C(=C1C=C(Br)C(=O)C(Br)=C1)c1cc(Br)c(O)c(Br)c1 | 45.7 µM (active) | 18.2 µM (active) | inactive | – | – | inactive | – | inactive | inactive | inactive | inactive | inactive | – | – | inactive | – | – | 5.8 µM [inconclusive] (active) | – | –
CCC1(CO)COCOC1 | inactive | inactive | inactive | – | inactive | inactive | inactive | inactive | inactive | inactive | inactive | – | – | inactive | inactive | inactive | – | inactive | – | –
